PubChem BioAssay AID651661 (Broad Institute, 2012)
Hit rate of the full screen: of about 350,000 compounds, about 2,300 (0.66%) were called active.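 Rule for the calls: active = mean inhibition of at least 50% after viability correction, with every replicate also passing that limit; inconclusive = mean reaches 50% but only one of two replicates passes; inactive = the rest.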 The full list was thinned out, with actives kept by preference.

Assay: EWS/Fli-driven NR0B1 reporter inhibitors, primary screen, A673 cells, NR0B1 luciferase, luminescence, MLPCN library (AID 651661);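 note: firefly luciferase signal divided by Alamar Blue viability fluorescence both relative to DMSO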
Settings: viability-normalised, at 12.6 µM, stronger effect = higher value

Row | Structure (SMILES) | inhibition
1 | O=C(C[C@H]1C[C@H]2c3cc(NC(=O)c4ccc5c(c4)OCO5)ccc3O[C@H]2[C@@H](CO)O1)NCc1cccc(F)c1 | -0.435% (inactive)
2 | COc1ccc(-c2ccccc2[C@@H]2[C@@H](C#N)N(C(=O)NC3CCCC3)[C@H]2CO)cc1 | 4.32% (inactive)
3 | O=C(Nc1ccccc1F)N[C@H]1CC[C@@H](CCNS(=O)(=O)c2ccc(F)cc2)O[C@@H]1CO | 4.92% (inactive)
4 | CN1C(=O)c2cc(NC(=O)C3CC3)ccc2OC[C@@H]2O[C@H](CC(=O)NCC3CCCCC3)CC[C@@H]21 | 6.23% (inactive)
5 | CC(CN1CCOCC1)OC(=O)c1ccc(Cl)cc1Cl (configuration not stated) | -6.54% (inactive)
6 | CS(=O)(=O)N1CC2(C1)[C@H](c1ccccc1)[C@H](CO)N2Cc1ccc(F)cc1 | -3.95% (inactive)
7 | C[C@@H]1CN([C@H](C)CO)C(=O)Cc2cc(NC(=O)Nc3ccccc3)ccc2O[C@@H]1CN(C)Cc1ccc(C(F)(F)F)cc1 | -0.517% (inactive)
8 | CCCC#Cc1ccc([C@H]2[C@H](CO)N3C(=O)CN(C(=O)c4ccc(F)cc4)C[C@@H]23)cc1 | -7.03% (inactive)
9 | COc1ccc(-c2cc(NC(C)=O)c3ncc(-c4cc(OC)c(OC)c(OC)c4)n3c2)cn1 | 64.5% (active)
10 | CO[C@H]1CN(C)C(=O)c2ccc(NC(=O)C3CCC3)cc2OC[C@@H](C)NC[C@H]1C | 10.2% (inactive)
11 | COc1ccc2c3c(n(C)c2c1)[C@@H](CO)N(CC1CC1)CC31CCN(C(=O)c2ccc3c(c2)OCO3)CC1 | 17.4% (inactive)
12 | COc1cccc(-n2c(=S)[nH]c3c(oc4ccccc43)c2=O)c1 | -11.6% (inactive)
13 | COCC#Cc1ccc(CC[C@H]2O[C@H]3CC[C@@H](CO)O[C@H]3C[C@H]2NC(=O)Nc2c(C)noc2C)cc1 | -3.3% (inactive)
14 | CCCNC(=O)N1CCC2(CC1)CN(C(=O)c1cccnc1)[C@@H](CO)c1[nH]c3cc(OC)ccc3c12 | -3.43% (inactive)
15 | Cc1noc(C)c1NC(=O)Nc1ccc2c(c1)CC(=O)N([C@@H](C)CO)C[C@@H](C)[C@@H](CN(C)Cc1ccc(Cl)c(Cl)c1)O2 | 64.4% (active)
16 | CCOC(=O)CN/C=C(\C#N)c1ccc(F)cc1 | -7.7% (inactive)
17 | CCn1c(C)c(C)c2cc(C(=O)N3CCN(c4cccc(C)c4C)CC3)ccc21 | 5.16% (inactive)
18 | COc1cccc(-c2ccc([C@H]3[C@H]4CN(C(=O)NC(C)C)CC(=O)N4[C@H]3CO)cc2)c1 | 1.6% (inactive)
19 | C[C@@H](NC(=O)C[C@H]1CC[C@H]2[C@H](COc3ccc(NS(=O)(=O)c4ccc(Cl)cc4)cc3C(=O)N2C)O1)c1ccccc1 | 13.8% (inactive)
20 | Cc1cccc(S(=O)(=O)N2C[C@@H]3[C@H](c4ccccc42)[C@@H](CO)N3C(=O)c2ccccc2)c1 | 1.99% (inactive)
21 | O=C(/C=C/Sc1ncn[nH]1)c1ccc(Cl)cc1 | 67% (active)
22 | COCC#Cc1ccc([C@H]2[C@H](CO)N3C(=O)CN(C(=O)Nc4ccccc4F)C[C@@H]23)cc1 | 2.04% (inactive)
23 | CO[C@H]1CN(C)C(=O)c2cc(NC(=O)C3CCCCC3)ccc2OC[C@H](C)N(C(=O)c2ccccc2)C[C@H]1C | 9.65% (inactive)
24 | C[C@@H]1CN([C@H](C)CO)C(=O)c2cccc(NS(=O)(=O)c3cn(C)cn3)c2O[C@H]1CN(C)S(=O)(=O)c1ccc(Cl)cc1 | 1.45% (inactive)

Row | Structure (SMILES) | inhibition
25 | C[C@@H]1CN([C@H](C)CO)C(=O)c2cc(NC(=O)Nc3ccccc3)ccc2O[C@@H](C)CCCCO[C@H]1CN(C)Cc1ccc(C(F)(F)F)cc1 | 71.6% (active)
26 | COC(=O)C1=C(C)N(Cc2ccc(C(F)(F)F)cc2)C(=NCc2ccccc2)NC1c1ccccc1C(F)(F)F (configuration not stated) | 25.1% (inactive)
27 | O=C(Nc1ccc(Cl)cc1)C1Cc2c(-c3ccc4c(c3)OCO4)ccnc2O1 (configuration not stated) | 8.69% (inactive)
28 | CNC[C@H]1Oc2ccc(N(C)C)cc2CC(=O)N([C@@H](C)CO)C[C@@H]1C | 14.1% (inactive)
29 | Cc1ccccc1-c1ccc([C@H]2[C@@H](CO)N3C(=O)CN(C(=O)c4ccncc4)C[C@H]23)cc1 | 0.78% (inactive)
30 | Clc1ccc2nc(-c3ccccc3)nc(C(Cl)Cl)c2c1 | 68.5% (active)
31 | COc1ccc(C#Cc2ccc([C@H]3[C@@H](CO)N4CCCCN(C(=O)Nc5ccccc5)C[C@H]34)cc2)cc1 | 17.2% (inactive)
32 | C[C@@H](O)C#Cc1ccc([C@H]2[C@H]3CN(C(=O)c4ccc5c(c4)OCO5)CCCCN3[C@H]2CO)cc1 | -9.79% (inactive)
33 | Cc1ccc(C)c(S(=O)(=O)N2CCN(C(=O)Nc3ccccc3)CC2)c1 | 1.58% (inactive)
34 | CC(=O)Nc1ccc(S(=O)(=O)Nc2ccc(-c3ccc4nnc(C)n4n3)cc2)cc1 | 18.6% (inactive)
35 | COc1ccc(-c2cc(NC=O)c3ncc(-c4cccc(C(=O)N(C)C)c4)n3c2)c(OC)c1 | 8.25% (inactive)
36 | C[C@H](CO)N1C[C@H](C)[C@@H](CN(C)Cc2ccc(-c3ccccc3)cc2)Oc2ccc(NC(=O)CCCN(C)C)cc2CC1=O | 4.89% (inactive)
37 | Cc1ccc(S(=O)(=O)CCC(=O)Nc2nnc(CC(C)C)s2)cc1 | -2.4% (inactive)
38 | O=c1oc2ccccc2cc1-c1cn(-c2ccccc2)c(=S)[nH]1 | 67.6% (active)
39 | C[C@@H]1CN([C@H](C)CO)C(=O)c2cc(NC(=O)C3CCCCC3)ccc2O[C@@H]1CN(C)CC1CCCCC1 | 1.73% (inactive)
40 | CO[C@@H](CN(C)C(=O)Nc1ccc(F)cc1)[C@H](C)CN(Cc1ccccc1Cl)[C@@H](C)CO | 2.29% (inactive)
41 | C[C@@H]1CN([C@@H](C)CO)S(=O)(=O)c2ccc(C#Cc3cccnc3)cc2O[C@@H]1CN(C)C(=O)CN(C)C | 12.9% (inactive)
42 | COc1ccc(Nc2ncnc3ccc(Br)cc23)c(OC)c1 | 72.3% (active)
43 | CNC[C@H]1OCCCC[C@@H](C)Oc2ccc(NC(=O)c3ccncc3)cc2C(=O)N([C@H](C)CO)C[C@H]1C | 0.415% (inactive)
44 | CNC[C@H]1OCCCC[C@@H](C)Oc2ccc(NC(=O)Nc3ccc(C(F)(F)F)cc3)cc2C(=O)N([C@H](C)CO)C[C@H]1C | -7.97% (inactive)
45 | CO[C@H]1CN(C)C(=O)c2cc(NC(=O)c3cnccn3)ccc2OC[C@@H](C)N(CC2CC2)C[C@@H]1C | -6.87% (inactive)
46 | Cc1nnc(NC(=O)C(c2ccccc2)c2ccccc2)s1 | 11.8% (inactive)
47 | CC(C)(C)[S@](=O)N1Cc2cc(C(=O)N3CCCCC3)nc(-c3cccc(Br)c3)c2[C@@H]1CCO | 0.582% (inactive)
